Laboratory results taken from PubChem BioAssay AID1159580 (chemical genetic matrix, 2015).
Hit rate of the full screen: of about 5,500 compounds, about 2,000 (36%) were called active. Another 18% or so got no clear call; they are omitted. Rule as the data show it: active = normalized growth mostly below about 0.91 (no sharp cut-off); inconclusive = no clear call, values can overlap the other calls; inactive = mostly above about 0.92. The list shows a part of the results.

Experiment: chemical genetic growth profiling, strain panel (AID 1159580);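 also: tested at 20 µM; growth read once vehicle control cultures reached saturation at 30 °C; 1 = growth at the plate median or of vehicle wells; lower values mean less growth of the strain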
Details: S. cerevisiae deletion strains, growth OD
[1] = locus YAL013W, strain DEP1, active compounds read low
[2] = locus YBR229C, strain ROT2, active compounds read low
[3] = locus YDL101C, strain DUN1, active compounds read low
[4] = locus YDR150W, strain NUM1, active compounds read low
[5] = locus YEL061C, strain CIN8, active compounds read low
[6] = locus YGR078C, strain PAC10, active compounds read low
[7] = locus YHR030C, strain SLT2, active compounds read low
[8] = locus YHR087W, strain rtc3, active compounds read low
[9] = locus YJR043C, strain POL32, active compounds read low
[10] = locus YJR075W, strain HOC1, active compounds read low
[11] = locus YLR039C, strain RIC1, active compounds read low
[12] = locus YLR058C, strain SHM2 (second series), active compounds read low
[13] = locus YLR085C, strain ARP6, active compounds read low
[14] = locus YLR262C, strain YPT6, active compounds read low
[15] = locus YML094W, strain GIM5, active compounds read low
[16] = locus YMR219W, strain ESC1, active compounds read low
[17] = locus YMR263W, strain SAP30, active compounds read low
[18] = locus YNL128W, strain TEP1, active compounds read low
[19] = locus YNL153C, strain GIM3, active compounds read low
[20] = locus YNL298W, strain CLA4 (second series), active compounds read low
[21] = locus YNL322C, strain KRE1, active compounds read low
[22] = locus YNR030W, strain Alg12, active compounds read low
[23] = locus YOL006C, strain TOP1, active compounds read low
[24] = locus YPL055C, strain LGE1, active compounds read low
[25] = locus YPL241C, strain CIN2, active compounds read low
[26] = locus YPR135W, strain CTF4, active compounds read low
[27] = locus YMR307W, strain GAS1, active compounds read low

Measured: normalized growth

O=[N+]([O-])c1ccc(OCCCOc2ccc([N+](=O)[O-])cc2)cc1
inactive: [1] 1 | [2] 0.978 | [3] 0.98 | [4] 0.988 | [5] 0.979 | [6] 0.991 | locus YGR229C, strain SMI1, active compounds read low 0.995 | [7] 0.91 | [8] 0.973 | [9] 1.01 | [10] 0.971 | locus YKL190W, strain CNB1, active compounds read low 1 | [11] 0.966 | [12] 0.975 | [13] 0.993 | [14] 0.969 | [15] 0.934 | [16] 0.983 | [17] 1.01 | [18] 0.996 | [19] 0.995 | [20] 0.961 | [21] 0.99 | [22] 0.979 | [23] 0.97 | [24] 1.02 | [25] 0.953 | [26] 0.932

O=[N+]([O-])c1ccc(Oc2cccc3cccnc23)cc1
inactive: [1] 1.01 | [2] 1 | [3] 0.942 | locus YDL134C, strain PPH21, active compounds read low 0.993 | [4] 1 | [5] 0.98 | [6] 0.991 | [7] 0.736 | [8] 1 | [9] 0.98 | [10] 1.02 | [11] 0.805 | [12] 1 | [13] 0.959 | [15] 0.991 | [16] 0.993 | [17] 1 | [27] 0.719 | [20] 0.892 | [21] 1 | [22] 0.994 | [23] 0.872 | [24] 0.919 | [26] 0.754
active: [14] 0.799 | [19] 0.848 | [25] 0.854

CNCC(O)c1ccc(O)cc1 (stereo not given)
inactive: [1] 1.03 | locus YAL040C, strain CLN3, active compounds read low 1.02 | locus YCL061C, strain MRC1 (second series), active compounds read low 1 | locus YDR363W, strain ESC2, active compounds read low 1.01 | locus YER002W, strain NOP16, active compounds read low 1.02 | [6] 1.02 | [10] 1.01 | [17] 1 | [27] 1.04 | [18] 1.03 | locus YNL175C, strain NOP13, active compounds read low 1.02 | locus YNL197C, strain WHI3, active compounds read low 1.01 | locus YNL224C, strain SQS1, active compounds read low 0.999 | locus YOR083W, strain WHI5 (second series), active compounds read low 1.02 | [25] 1
